# Laboratory results from PubChem BioAssay (NCATS).
# A number with no mark means an inactive call. The call rests on the fitted dose curve; in most records, active means well fitted inhibition curve with a large enough effect; inconclusive means small, poorly fitted or top-dose-only effect; inactive means flat fitted curve, though single readings scatter.
# Tested on: Nanoluciferase (engineered Oplophorus gracilirostris luciferase)
# Assay: Primary Nanoluciferase (NLuc) qHTS assay for identification of artifact compounds. (AID 1845222);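 further: 0% = DMSO and -100% = no enzyme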
# Conditions: NLuc-conditioned medium, Nano-Glo luminescence, 5 min; series mostly up to 54.1 µM; activity, negative = inhibition: at the top concentration
# In short: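 Luminescence read-out of secreted NLuc in S16 cell conditioned medium (1:55); compounds tested with 15 min RT preincubation, then Nano-Glo substrate 1:100, 5 min. % inhibition vs no-enzyme and DMSO controls, 4-parameter Hill fit.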
row,Compound,"activity, negative = inhibition"
1,O=S(=O)(NCc1ccccn1)c1ccc(Br)c2ccccc12,-6.16%
2,C/C=C(\C)C(=O)O[C@H]1C=C(CO)C(=O)[C@H](OC(C)=O)[C@H]1C(C)C,-1.27%
3,O=C(NCc1ccccc1)c1ccc2c(=O)n(-c3cccc(C(F)(F)F)c3)c(=S)[nH]c2c1,0%
4,C[C@H](Nc1cc2c(-c3ccc4c(c3)OCO4)noc2cn1)c1ccccc1,3.66%
5,CC1=CC2/C=C(\C)CCC3OC(C)(C)OC3CCC(=O)C23C(=O)NC(CC(C)C)C3C1C (stereo not given),1.16% [at 25.7 µM]
6,COc1ccc(Sc2ccc(NC(=O)c3ccccc3Cl)cc2C#N)cc1,1.55%
7,COc1ccc([C@H]2OC[C@H]3O[C@@H](O[C@H]4[C@@H]2NC[C@@H]4O)[C@H](O)[C@H]3O)cc1,-0.877%
8,CC(=O)O[C@H]1C[C@@](O)(C(C)C)[C@@H]2[C@@H](OC(=O)c3ccc(O)cc3)CC(C)=CC[C@@]12C,0% [at 25.7 µM]
9,CCCCNc1ncc2c(-c3ccc(S(=O)(=O)N4CCOCC4)cc3)nn(C3CCC(O)CC3)c2n1 (stereo not given),0%
10,CN1CCN(C(=O)CN[C@@H]2C[C@H]2c2ccc(OCc3ccccc3)cc2)CC1,-8.44%
11,O=C(N[C@H]1CCC[C@H](CO)C1)C1CCN(c2nc3cc(Cl)c(-c4ccc(Cl)cc4)cc3o2)CC1,-0.212%
12,Cn1ncc(Cl)c1-c1cc(C(=O)N[C@H](CN)Cc2cccc(F)c2)sc1Cl,-0.416%
13,C=C(C)C(=O)O[C@H]1[C@H]2C(=C)C(=O)O[C@@H]2/C=C(\CO)CC/C=C(/C=O)[C@@H]1O,0.136%
14,Cc1noc(C)c1-c1cc(O)cc(C(O)c2ccccc2)c1 (stereo not given),-2.27%
15,C=C1C(=O)OC2/C=C(/C)C3=CC(=O)C(C)(CC(OC(=O)/C(C)=C/COC(C)=O)C12)O3 (stereo not given),2.79% [at 25.7 µM]
16,C[C@@H](O[C@H]1OCCN(Cc2nn(P(=O)(O)O)c(=O)[nH]2)[C@H]1c1ccc(F)cc1)c1cc(C(F)(F)F)cc(C(F)(F)F)c1,-6.06% [at 25.7 µM]
17,Cn1ncc(Cl)c1-c1cc(C(=O)NC(CN)Cc2ccc(F)c(F)c2)oc1Cl (stereo not given),3.6%
18,O=c1[nH]c2cccc(N3CCN(Cc4ccc(-c5ccccc5)cc4)CC3)c2o1,0.796%

row,Compound,"activity, negative = inhibition"
1,CS(=O)(=O)Nc1ccc2oc3c(OC(F)F)ccc(C(=O)Nc4c(Cl)cncc4Cl)c3c2c1,-4.46%
2,O=C(NCCCN1CCC2(CC1)OCc1ccccc12)[C@H]1CCCN1Cc1ccccc1,0.354%
3,O=C(c1ccc(Cl)cc1)N1CCN(c2ccnc3cc(Cl)ccc23)CC1,-3.24%
4,COc1cc(O)cc(OC2OC(CO)C(O)C(O)C2O)c1 (stereo not given),3.39%
5,O=C(NCc1ccc(OC(F)(F)F)cc1)C1c2c(F)cccc2C(=O)N1CCc1ccccn1 (stereo not given),1.01%
6,C=CC(=O)N1CC(N2CCN(C(=O)CNc3cc(C4CC4)c(Cl)cc3O)CC2)C1,0.51%
7,CC(C)CCNC(=O)[C@H](CC(C)C)NC(=O)[C@H]1O[C@@H]1C(=O)O,4.43%
8,CC(C)c1c(O)ccc2c1CC[C@H]1C(C)(C)CCC[C@]21C,0.279%
9,CC(=O)O[C@@H]1[C@H](O[C@@H]2O[C@@H](CO)[C@H](O)[C@H]2O)[C@@H](O[C@@H]2O[C@@H](C)[C@H](O[C@@H]3OC[C@@H](O)[C@H](O)[C@H]3O)[C@@H](O)[C@H]2O)[C@H](OC(=O)[C@]23CCC(C)(C)C[C@H]2C2=CCC4[C@@]5(C)CC[C@H](O[C@@H]6O[C@H](C(=O)O)[C@@H](O)[C@H](O)[C@H]6O[C@@H]6O[C@H](CO)[C@H](O)[C@H](O)[C@H]6O)[C@@](C)(C=O)C5CC[C@@]4(C)[C@]2(C)C[C@H]3O)O[C@@H]1C (stereo not given in full),0% [at 11.6 µM]
10,CCN1CCC[C@@H]1CNC(=O)c1ccc2c(c1)NC(=O)c1cccc(C)c1S2,3.02%
11,C=CCCN1CCC2(CC1)CN(C(=O)c1c(F)cccc1F)c1ccc(Cl)cc12,2.65%
12,O=C(Nc1cnc(Cl)nc1)c1ccc(F)c(F)c1,-0.984%
13,COc1cc(NC(=O)c2cccc(-n3cc(NC(=O)Nc4cccc(C)c4)cn3)c2)cc(OC)c1OC,0.888%
14,CC(=O)Nc1cccc(Nc2ncnc(N3CCC(OCc4ccc(OC(F)(F)F)cc4)CC3)n2)c1C,3.78%
15,C=C(C)C(=O)O[C@H]1[C@H]2C(=C)C(=O)O[C@@H]2C[C@@H](C)[C@@H]2O[C@@H]2C(=O)[C@](C)(O)[C@@H]1OC(=O)C(=C)C,2.79% [at 25.7 µM]
16,CCN1CCN(Cc2ccc(NC(=O)c3ccc(C)c(Oc4ccnc5[nH]ccc45)c3)cc2C(F)(F)F)CC1,2.36%
17,CCCn1ncc(CN2CCCC(C(=O)c3cccc(OC(C)C)c3)C2)c1C (stereo not given),-6.21%
